These results are taken from PubChem BioAssay (EPA / NIEHS).

Active and inactive are the calls of the source. The calls were made as follows: active = hit-call score of the fitted dose curve at least 0.9, where 1 is the maximum; inactive = score below 0.9.

What all share (conditions): mRNA level, 48 h; actives raise or lower the signal
Read-out in assay [1]: Signal transducer and activator of transcription 3 (Homo sapiens) (UniProt P40763)
The experiment in a line: LTEA_HepaRG_STAT3: Life Technologies and Expression Analysis (LTEA) Assay for Signal transducer and activator of transcription (STAT3) using HepaRG (AID 2283529). In a few lines:
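STAT3 transcript quantified by qRT-PCR against three housekeeping genes (ACTB, GAPDH, POLR2A), fitted both directions relative to DMSO. HepaRG cultures exposed 48 h to eight half-log concentrations, top 100 uM, 0.5% DMSO, serum-free induction medium.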

Read-out in assay [2]: solute carrier (SLCO1B1), SLCO1B1 (gene 10599)
The experiment in a line: LTEA_HepaRG_SLCO1B1: Life Technologies and Expression Analysis (LTEA) Assay for solute carrier (SLCO1B1) using HepaRG (AID 2283530). In a few lines:
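Differentiated human HepaRG cells were exposed for 48 h in serum-free induction medium to eight half-log concentrations, top 100 uM, in 0.5% DMSO. SLCO1B1 mRNA was measured by qRT-PCR, normalized to ACTB, GAPDH and POLR2A, and fitted bidirectionally against DMSO.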

Read-out in assay [3]: sulfotransferase 2A1 (SULT2A1), SULT2A1 (gene 6822)
The experiment in a line: LTEA_HepaRG_SULT2A1: Life Technologies and Expression Analysis (LTEA) Assay for sulfotransferase 2A1 (SULT2A1) using HepaRG (AID 2283531). Put shortly: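 HepaRG human liver cells, 48 h exposure in serum-free induction medium to 8 half-log concentrations topping at 100 µM (0.5% DMSO), duplicate wells. SULT2A1 mRNA measured by TaqMan qRT-PCR, normalized to ACTB/GAPDH/POLR2A; bidirectional fit against DMSO.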

Read-out in assay [4]: Transforming Growth Factor (TGFA), TGFA (gene 7039)
The experiment in a line: LTEA_HepaRG_TGFA: Life Technologies and Expression Analysis (LTEA) Assay for Transforming Growth Factor (TGFA) using HepaRG (AID 2283532). Put shortly: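 TGFA transcript quantified by qRT-PCR (Fluidigm arrays) against three housekeeping genes, after 48 hours chemical treatment of HepaRG cells. Top concentration 100 uM with half-log dilutions, 8 points, duplicates, 0.5% DMSO.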

Read-out in assay [5]: Transforming Growth Factor (TGFB1), TGFB1 (gene 7040)
In words: LTEA_HepaRG_TGFB1: Life Technologies and Expression Analysis (LTEA) Assay for Transforming Growth Factor (TGFB1) Transporter using HepaRG (AID 2283533). Put shortly:
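Differentiated HepaRG cells exposed 48 hr in serum-free induction medium to eight half-log concentrations up to 100 uM (0.5% DMSO), duplicate; TGFB1 mRNA by TaqMan qRT-PCR normalised to ACTB, GAPDH, POLR2A; bidirectional fit against DMSO.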

Read-out in assay [6]: TIMP1, TIMP1 (gene 7076)
In words: LTEA_HepaRG_TIMP1: Life Technologies and Expression Analysis (LTEA) Assay for TIMP1 using HepaRG (AID 2283534).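 Also: TaqMan qRT-PCR signal normalized to ACTB GAPDH and POLR2A housekeeping genes.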 In a few lines: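 Differentiated HepaRG cells exposed 48 h in serum-free induction medium, duplicates, eight half-log concentrations from 100 uM in 0.5% DMSO. TIMP1 mRNA by qRT-PCR normalized to ACTB, GAPDH, POLR2A; bidirectional fitting against DMSO.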

Read-out in assay [7]: Tumor necrosis factor receptor 1 (TNFRSF1A), TNFRSF1A (gene 7132)
The experiment in a line: LTEA_HepaRG_TNFRSF1A: Life Technologies and Expression Analysis (LTEA) Assay for Tumor necrosis factor receptor 1 (TNFRSF1A) using HepaRG (AID 2283535). In a few lines: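 Differentiated HepaRG cells in serum-free induction medium, exposed 48 h in duplicate to 8 half-log concentrations up to 100 uM in 0.5% DMSO. TNFRSF1A mRNA by Fluidigm TaqMan qRT-PCR, normalized to ACTB, GAPDH, POLR2A; bidirectional fit.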

Read-out in assay [8]: Thyroid Hormone Responsive (THRSP), THRSP (gene 7069)
The experiment in a line: LTEA_HepaRG_THRSP: Life Technologies and Expression Analysis (LTEA) Assay for Thyroid Hormone Responsive (THRSP) using HepaRG (AID 2283536). Put shortly:
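THRSP transcript quantified by Fluidigm qRT-PCR against three housekeeping genes after 48 h chemical exposure of HepaRG cells in serum-free induction medium; eight-point half-log series, top 100 uM, 0.5% DMSO vehicle, duplicate wells.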

Read-out in assay [9]: Cellular tumor antigen p53 (Homo sapiens) (UniProt P04637)
The experiment in a line: LTEA_HepaRG_TP53: Life Technologies and Expression Analysis (LTEA) Assay for Tumor Protein P53 (TP53) using HepaRG (AID 2283537). In a few lines: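 TP53 transcript measured by qRT-PCR, normalized to three housekeeping genes, after 48 h treatment of human HepaRG cultures with chemicals from 100 uM downward in half-log steps (0.5% DMSO vehicle, serum-free induction medium). Up- or down-regulation fitted against DMSO.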

Read-out in assay [10]: UDP glucuronosyltransferase (UGT1A1), UGT1A1 (gene 54658)
In words: LTEA_HepaRG_UGT1A1: Life Technologies and Expression Analysis (LTEA) Assay for UDP glucuronosyltransferase (UGT1A1) using HepaRG (AID 2283538). Put shortly:
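Cells are plated, cultured 48 h, switched to serum-free induction medium, then dosed 48 h at eight concentrations (max 100 uM, 0.5% DMSO). RNA is isolated and UGT1A1 expression measured by qRT-PCR; changes versus DMSO are fitted in both directions.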

Sequence of Cellular tumor antigen p53 (Homo sapiens) (P04637 whole entry, looked up): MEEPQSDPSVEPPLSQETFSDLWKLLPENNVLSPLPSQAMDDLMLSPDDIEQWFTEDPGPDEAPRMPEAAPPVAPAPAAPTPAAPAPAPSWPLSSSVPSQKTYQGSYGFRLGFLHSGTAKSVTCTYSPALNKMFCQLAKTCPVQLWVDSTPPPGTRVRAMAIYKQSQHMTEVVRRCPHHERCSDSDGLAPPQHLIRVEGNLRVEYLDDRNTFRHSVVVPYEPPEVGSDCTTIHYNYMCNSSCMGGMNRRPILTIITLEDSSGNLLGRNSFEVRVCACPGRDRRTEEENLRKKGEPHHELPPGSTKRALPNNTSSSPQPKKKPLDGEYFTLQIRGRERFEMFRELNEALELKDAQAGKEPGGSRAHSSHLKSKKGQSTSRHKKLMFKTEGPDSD
Sequence of Signal transducer and activator of transcription 3 (Homo sapiens) (P40763 whole entry, looked up): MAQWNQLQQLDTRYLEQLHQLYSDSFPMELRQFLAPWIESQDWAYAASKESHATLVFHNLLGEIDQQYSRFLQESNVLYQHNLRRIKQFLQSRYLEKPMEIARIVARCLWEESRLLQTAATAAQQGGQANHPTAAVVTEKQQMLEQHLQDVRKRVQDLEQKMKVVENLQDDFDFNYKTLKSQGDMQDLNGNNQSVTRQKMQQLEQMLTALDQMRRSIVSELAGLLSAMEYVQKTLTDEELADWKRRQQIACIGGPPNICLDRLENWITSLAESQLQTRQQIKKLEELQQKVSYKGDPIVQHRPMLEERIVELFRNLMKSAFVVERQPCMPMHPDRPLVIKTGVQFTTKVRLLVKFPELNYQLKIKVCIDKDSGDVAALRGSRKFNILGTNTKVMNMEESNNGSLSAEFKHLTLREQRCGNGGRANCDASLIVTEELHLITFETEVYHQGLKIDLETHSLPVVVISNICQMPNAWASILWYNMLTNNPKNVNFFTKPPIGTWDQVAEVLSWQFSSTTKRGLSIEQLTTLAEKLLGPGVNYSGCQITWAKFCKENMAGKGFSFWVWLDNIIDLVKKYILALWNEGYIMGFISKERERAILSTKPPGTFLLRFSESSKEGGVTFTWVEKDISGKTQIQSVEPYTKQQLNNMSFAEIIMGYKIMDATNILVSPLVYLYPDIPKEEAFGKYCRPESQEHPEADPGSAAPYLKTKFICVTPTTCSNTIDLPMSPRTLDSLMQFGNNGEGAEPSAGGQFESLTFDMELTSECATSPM

For the compound `O=[N+]([O-])c1ccc(O)cc1`, the compound was classed as inactive in assay [1], in assay [2], in assay [3], in assay [4], in assay [5] and in assay [6]. Also, the compound was called inactive in assay [7], in [8], in [9] and in assay [10].
Turning to `CCCCCCCCCCCCN1CCCC1=O`, the compound was called inactive in [1], in [2], in assay [3], in assay [4], in assay [5] and in assay [6]. The compound was classed as inactive in assay [7], in assay [8], in assay [9] and in [10].
On to `Oc1cccc(O)c1`, for which the call in assay [1], in assay [2], in assay [3], in assay [4], in assay [5] and in [6] was inactive. The outcome in assay [7], in assay [8], in [9] and in assay [10] was inactive.
Turning to `COC(=O)CCCCC(=O)OC`, the outcome in assay [1], in assay [2], in assay [3], in [4], in assay [5] and in assay [6] was inactive. Moreover, the compound was called inactive in assay [7], in [8], in [9] and in [10].
As a reminder, the AC50 is the midpoint of the concentration-response curve, whichever way the signal moves. `CCc1ccc(CCOc2ccc(CC3SC(=O)NC3=O)cc2)nc1` (stereo not given): the compound was classed as inactive in [1], in assay [5], in assay [6] and in [7]. Moreover, the AC50 is 67.5 µM (active) in [2]; 81.1 µM (active) in [3]; 24 µM (active) in assay [4]; 83.8 µM (active) in assay [8]; 80.4 µM (active) in [9]; 12.2 µM (active) in [10].
`CCCCC(CC)COC(=O)CCCCC(=O)OCC(CC)CCCC` (stereo not given): the compound was called inactive in assay [1], in [2], in assay [3], in assay [4], in assay [5] and in assay [6]. Besides, the compound was called inactive in [7], in assay [8], in [9] and in assay [10].
On to `CCCCCCCCC(=O)O`, for which the call in assay [1], in assay [2], in [3], in [4], in assay [5] and in [6] was inactive. For the same compound, the result in assay [7], in assay [8], in assay [9] and in assay [10] was inactive.
Turning to `CCCCCCCC(=O)O`, the compound was called inactive in assay [1], in assay [2], in assay [3], in assay [4], in assay [5] and in [6]. The compound was classed as inactive in [7], in [8], in assay [9] and in assay [10].
Turning to `CCC(C)(C)C1CCC(O)CC1` (stereo not given), the compound was classed as inactive in assay [1], in assay [2], in [3], in assay [4], in assay [5] and in assay [6]. Moreover, the compound was classed as inactive in assay [7], in assay [8], in assay [9] and in assay [10].
As for `CCCCCCCCCCCCc1ccccc1S(=O)(=O)O`, the outcome in assay [1], in [5], in [6] and in assay [7] was inactive. Moreover, the half-maximal activity concentration (AC50) in [2] was 79.6 µM (active); in [3], 83.4 µM (active); in assay [4] it was 32.5 µM (active); in [8], 5.53 µM (active); in assay [9], 58.1 µM (active); in assay [10] it was 12 µM (active).
